Measured values from PubChem BioAssay (NCATS).
Records with an inconclusive call do not appear. Activity calls are given as the source filed them. Calls follow the shape of the dose curve; as a rule, active = well fitted inhibition curve with a large enough effect; inconclusive = small, poorly fitted or top-dose-only effect; inactive = no such curve, though single readings can be large or run the other way.

assay: qHTS for Inhibitors of the Aldehyde Dehydrogenase Family (ALDH1A2, ALDH1A3, ALDH2, ALDH3A1) (AID 2061307); settings: ALDH inhibition qHTS; series mostly up to 50.3 µM; activity change, negative = inhibition: at the top concentration; also: nearly all actives have a fitted effect of over 50% in size; as to Potency: test system not described further here
% is scaled to controls: 0 for no effect and ±100 for the full control effect; potency is read from the fitted curve at half-maximal effect.

| Structure (SMILES) | Potency | activity change, negative = inhibition |
| --- | --- | --- |
| Nc1nc2c(s1)C(c1ccccc1)CC(=O)N2 (stereo not given) | 11.3 µM (active) | – |
| O=C1C=CC(=O)N1c1ccc(N2CCOCC2)cc1 | 1.13 µM (active) | – |
| O=C(c1cnc(N2CCCCC2)c2ccccc12)N1CCN(c2ccccc2)CC1 | – | 2.15% (inactive) |
| N#Cc1cccc(NC(=O)N2C[C@@H]3C[C@H](C2)c2ccc(-c4ccc(OC(F)(F)F)cc4)c(=O)n2C3)c1 | – | -16.3% [at 34.4 µM] (inactive) |
| CCOc1ccc(NC(=O)Cn2c(=O)n(-c3ccccc3)c(=O)c3ccc(C(=O)NCc4ccc5c(c4)OCO5)cc32)cc1 | – | -39.9% [at 34.4 µM] (inactive) |
| O=Cc1ccc(N2Cc3ccccc3C2)cc1 | – | -6.79% [at 34.4 µM] (inactive) |
| COc1ccc(C(=O)OCC(=O)Nc2cccc(C(F)(F)F)c2)cc1OC | – | -19.9% (inactive) |
| NS(=O)(=O)c1ccc(Cc2cn(-c3nc(C(=O)O)cs3)c3cc(C(=O)N4CCOCC4)ccc23)cc1 | – | -3.7% (inactive) |
| O=C(Nc1cccc(Nc2ccccc2)c1)c1ccc(-c2cccc([N+](=O)[O-])c2)o1 | 1.27 µM (active) | – |
| Cc1n[nH]c(C)c1-n1c2c(cc(-c3nc(-c4ccc(Cl)cc4)cs3)c1=O)C(=O)CC(C)(C)C2 | – | -6.05% (inactive) |
| Cc1ccc2c(CC(=O)Nc3c(C(=O)c4ccc(F)cc4)oc4ccccc34)coc2c1C | – | -18.1% [at 34.4 µM] (inactive) |
| CC(C)(C)CNc1ncnc2ccc(-c3ccc4c(c3)OCO4)cc12 | – | 88.6% (inactive) |
| Cc1ccc(N2CCN(C(=S)c3ccc(-c4ccccc4[N+](=O)[O-])o3)CC2)cc1 | 3.57 µM (active) | – |
| O=C(Nc1ncc(CN2CCCCC2)s1)c1ccc(-c2cccc([N+](=O)[O-])c2)o1 | 11.3 µM (active) | – |
| O=C(Nc1cccc(Oc2ncccn2)c1)c1cccc(C(F)(F)F)c1 | – | -56.3% [at 34.4 µM] (inactive) |
| O=C(c1ccco1)N1CCN(Cc2nc3ccccc3c(=O)n2-c2ccccc2Oc2ccccc2)CC1 | – | -23.3% (inactive) |
| COc1ccccc1CN1CCC(N(CCc2ccccc2)Cc2ccccc2)CC1 | – | -18.7% (inactive) |
| Cc1c(P(=S)(c2ccccc2)c2ccccc2)[n+]2ccccc2n1C/C=C/c1ccc(Cl)cc1 | – | -7.71% (inactive) |
| COc1cccc2cc(C(=O)Nc3ccc(F)c(F)c3)c(=O)oc12 | – | -13.9% [at 34.4 µM] (inactive) |
| COc1ccc(-n2c(C)c(C(C)=O)c3cc(OC(=O)c4ccccc4OC(C)=O)ccc32)cc1 | – | 0% [at 34.4 µM] (inactive) |

| Structure (SMILES) | Potency | activity change, negative = inhibition |
| --- | --- | --- |
| Cc1cc(=O)n2[nH]c(NC(=O)c3ccccc3)nc2n1 | – | -36% (inactive) |
| c1coc(-c2ccc3nncn3c2)c1 | 8.96 µM (active) | – |
| CC1=C[C@@H](CNC(C)C)[C@H](C(C)C)C[C@H]1Cc1nnc(-c2ccncc2)o1 | – | -4.51% (inactive) |
| COc1cccc(N2CCN(C(=O)c3ccc4c(c3)N(C)C3CCCCCN3C4=O)CC2)c1 (stereo not given) | – | -29.9% [at 34.4 µM] (inactive) |
| CCN(CC)C(=O)c1ccc(S(=O)(=O)N2CCC(c3nc4ccccc4s3)CC2)cc1 | – | -10.7% (inactive) |
| COc1ccc(Cl)cc1Nc1cc(C)nc2nc(-c3ccccc3C)nn12 | – | -49.2% [at 34.4 µM] (inactive) |
| CC(=O)c1cccc(Nc2cc(C)nc3nc(-c4ccccc4C)nn23)c1 | – | -43.1% [at 34.4 µM] (inactive) |
| Cc1ccc(-c2cc(C(=O)O)c3cccc(C)c3n2)cc1 | 7.12 µM (active) | – |
| N#Cc1nc(-c2ccc(F)cc2)oc1N1CCN(C(=O)c2ccccc2F)CC1 | – | -11.8% (inactive) |
| Cc1ccc(NC(=O)c2nc3nc(C)cc(C)n3n2)c(F)c1 | – | -5.59% [at 34.4 µM] (inactive) |
| O=C(CSc1nc2ncccc2c(=O)n1-c1ccccc1)Nc1ccccc1 | – | 3.76% (inactive) |
| COc1ccc(-n2c(C)c(C(=O)c3ccccc3)c3cc(O)ccc32)cc1 | – | 3.6% [at 34.4 µM] (inactive) |
| O=C1c2ccccc2-c2nnc(-c3ccncc3)cc21 | – | -23.4% (inactive) |
| COc1ccc(-c2nn(-c3ccccc3)cc2C(=O)Nc2ccccc2OC)cc1 | – | -57.3% [at 34.4 µM] (inactive) |
| Oc1[nH]c2ccccc2c1N=NC(=S)Nc1ccc2c(c1)CCC2 | – | -18.5% (inactive) |
| COc1ccc(OC)c(NC(=O)c2cc3cccc(OC)c3oc2=O)c1 | – | -20.3% [at 34.4 µM] (inactive) |
| CC/C=C\C/C=C\C/C=C\C/C=C\C/C=C\C/C=C\CCC(=O)NCCN(C)C | – | -5.58% (inactive) |
| Cc1ccccc1OCC(O)Cn1c(NCc2ccccc2)nc2c1c(=O)n(C)c(=O)n2C (stereo not given) | – | -26.5% (inactive) |
| Cc1ccn2c(=O)c(C(=O)NC(C)c3ccccc3)c(O)nc2c1 (stereo not given) | – | -34.8% [at 34.4 µM] (inactive) |
| Cc1cccc(NC(=O)CSCC(=O)Nc2ccc(F)cc2)c1 | – | -8.39% (inactive) |
